About 83,000 compounds went through this panel and 20% of them were active in at least one assay; those are over-represented in the sample as a whole.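 Step 1: grow cells in 96-well plates. Step 2: add test compound at a single concentration. Step 3: incubate 48 h. Step 4: record percent growth.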 Active and inactive are the calls of the source. Rule for the calls: active = growth percent below 10; inactive = the rest.

This passage reports growth results from PubChem BioAssay (NCI).

The test system of the assay is MCF7 breast. As to the kind of experiment: NCI-60 one-dose screen, 48 h (100 = growth as untreated, 0 = no growth, -100 = all killed). To be noted: 10 µM unless noted.
Regarding `CC1(C)c2[nH]c3ccccc3c2C[C@]2(C)[C@H]3C(=O)C=C4[C@@H]5C[C@@](C)(C(N)=O)CC[C@]5(C)CC[C@@]4(C)[C@]3(C)CC[C@@H]12`, the growth was 35.3% (inactive).

In the case of `C[C@H]1[C@H](C)CC[C@]2(C(=O)NCC#CCN3CCN(C)CC3)CC[C@]3(C)C(=CC[C@@H]4[C@@]5(C)Cc6c([nH]c7ccccc67)C(C)(C)[C@@H]5CC[C@]43C)[C@H]12`, the growth is 41.3% (inactive). Next, `CC(=O)O[C@@H]1C2CCC3C(CC[C@@]4(C)C3CC[C@@H]4C(C)N(C)C)[C@@]2(C)CC[C@@H]1NC(=O)C=C(C)C` (stereo partly drawn): -16.9% (active). For `CCN1C(=O)N(CC)C2Nn3c(s/c(=C\c4ccc(OC)cc4)c3=O)=NC21` (stereo not drawn), the growth was 21% (inactive). Next, `CN1CCC(=C(c2ccccc2)c2ccccc2)C(c2ccccc2)C1` (stereo not drawn): 86.7% (inactive). The same measure for `O=C(Cc1ccccc1)NNc1nc(Cl)nc(N2CCN(C(c3ccccc3)c3ccccc3)CC2)n1`: 92.3% (inactive); for `N#CC(C#N)=Cc1cc2ccccc2nc1Oc1ccc(C(F)(F)F)cc1`: 56.9% (inactive). `COc1cc(/C=C\c2cc(OC)c(OC)c(OC)c2)cc(N)c1OC`: the growth was 85.4% (inactive). For `COc1cccc(-c2nc3occn3c2-c2ccnc(NCCCNS(=O)(=O)c3ccc(C(F)(F)F)cc3)n2)c1`, the growth was 79.8% (inactive). `O=C(O)c1ccc2c(c1)C(=O)N(Cc1ccccc1)C2=O`: the growth was 95.3% (inactive). As to `C=C(C)[C@@H]1CC[C@]2(C(=O)N3CCN(C)CC3)CC[C@]3(C)[C@H](CC[C@@H]4[C@@]5(C)CC[C@H](O)C(C)(C)[C@@H]5CC[C@]43C)[C@@H]12`, the growth is -79.6% (active). Next, `Cn1cc(-c2nc(-c3c[nH]c4c(Cl)nccc34)cs2)c2cc(Br)ccc21`: 77.4% (inactive); `O=S(=O)(NCCCNc1nccc(-c2c(-c3cccc(F)c3)nc3sccn23)n1)c1cccc(F)c1`: 33.7% (inactive); `Cn1c(N2NC(=O)C(N=Nc3ccc(S(N)(=O)=O)cc3)C2=O)nc(-c2ccco2)c(C#N)c1=O` (stereo not drawn): 68% (inactive). Consider `NC(=S)N1N=C(c2ccccc2)CC1c1cn(-c2ccccc2)nc1-c1ccc(OCc2ccccc2)cc1` (stereo not drawn), for which the growth is 97.3% (inactive). On to `CCCCOc1ccc(/C(C)=N/Nc2cc(C)nc3ccc(Br)cc23)cc1`, for which the growth was 21.3% (inactive). Take `CN(C)CC(O)c1ccc(/C=C/c2ccc(Cl)cc2)cc1` (stereo not drawn): the growth was -81.6% (active). For `CC(=O)Nc1cccc(-c2ccc3c(c2)NC(=O)/C3=C\c2ccc[nH]2)c1`, the growth is 17.8% (inactive). Turning to `O=C(Nc1ncc(Cc2cc(Cl)ccc2Cl)s1)c1cccs1`, the growth is 32.5% (inactive).

`N#C/C(=C\c1ccc([N+](=O)[O-])s1)c1nc2cc(Cl)ccc2s1`: the growth is 4.17% (active).

In the case of `CCN(Cc1ccccc1)c1ccc(C=O)cc1`, the growth was 96% (inactive). For `CCN1CCN(CCNc2nccc(-c3c(-c4cccc(OC)c4)nc4occn34)n2)S1(=O)=O`, the growth is 86.1% (inactive). Consider `CNC(=O)c1cc(Cn2nc(C)c(NC(=O)Nc3ccc(Cl)c(C(F)(F)F)c3)c2C)ccn1`, for which the growth is 93.8% (inactive). Take `CC1(C)CC(=O)C2=C(C1)N(c1ccc(F)cc1F)C(N)=C(C#N)C2c1cc(Br)ccc1F` (stereo not drawn): the growth was 95% (inactive). The same measure for `CCC(CC)NCC(C)(C)O`: 97.9% (inactive). The same measure for `COCCCN1CC(O)=C(c2nc(-c3ccc(C)cc3)cs2)C1=N`: 360% (inactive). The same measure for `CC(=O)N1c2ccccc2NC2=C(C(=O)NC2(C)C)C1c1ccco1` (stereo not drawn): 37.9% (inactive). On to `Cc1c(C(=O)NCCC(=O)NO)sc2ncnc(Nc3ccc(F)c(Cl)c3)c12`, for which the growth is 95.2% (inactive). For `COc1ccc(C(=O)c2cc(C)c(OC)c(C)c2)c(OC)c1OC(=O)C(Cl)Cl`, the growth was 12.4% (inactive). The same measure for `COc1ccc(-c2[nH][nH]c(=O)c2-c2nc3ccccc3s2)cc1`: 93.9% (inactive); for `CN(C)c1ccc(Nc2c3ccccc3nc3cc(NC(=O)CCN4CCCC4)ccc23)cc1`: -21.8% (active); for `CCOC(=O)c1ccc2c(c1)ncn2-c1ccc(NC(=O)Nc2cccc(C)c2)cc1`: 54.7% (inactive). As for `C/C=C(\C)C(=O)NC1=CC[C@@]2(C)C(=CCC3C2CC[C@@]2(C)C3CC[C@@H]2C(C)N(C)C)C1=O` (stereo partly drawn), the growth was 10.3% (inactive).

As to `COc1ccc(NC(N)=NCCCOc2ccc(F)cc2)cc1`, the growth is 10.7% (inactive).

With `Cc1cc2nc3c4cc(C=O)ccc4n(CCN(C)C)c3nc2cc1C`, the growth was 2.77% (active).

As to `CC(=O)N1N=C(c2ccc(-n3ccc(C(F)(F)F)n3)c(F)c2)CC1c1ccc[nH]1` (stereo not drawn), the growth is 92.8% (inactive). With `Brc1ccc(Nc2csc(-c3ccccn3)n2)cc1`, the growth was 87.2% (inactive). Next, `Cc1ccc(C(=O)/C(=C\c2ccc([N+](=O)[O-])cc2)S(=O)Cc2ccc(F)cc2)cc1` (stereo not drawn): 7.88% (active).
